Screens (PubChem)
TRHR enhancer = TRH receptor (human) allosteric enhancement. P34981. TRHR cells, fluo-8 calcium fluorescence, EC20 TRH enhancement. enhancement, % at 2 µM. actives 0.66% (n = 360,000); in the data active = enhancement above about 30%; also: 0% is about no effect
Target sequence (P34981 whole entry, looked up): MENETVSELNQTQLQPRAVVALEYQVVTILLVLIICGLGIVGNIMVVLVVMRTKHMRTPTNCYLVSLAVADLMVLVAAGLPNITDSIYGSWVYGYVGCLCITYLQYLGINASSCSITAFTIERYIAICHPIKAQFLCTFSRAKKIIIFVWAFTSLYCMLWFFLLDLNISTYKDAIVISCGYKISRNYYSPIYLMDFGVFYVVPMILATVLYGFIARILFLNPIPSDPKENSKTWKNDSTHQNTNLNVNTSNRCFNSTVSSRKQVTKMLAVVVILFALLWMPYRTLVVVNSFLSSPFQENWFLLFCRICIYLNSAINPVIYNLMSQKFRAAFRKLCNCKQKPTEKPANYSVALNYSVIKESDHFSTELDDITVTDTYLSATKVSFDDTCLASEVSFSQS
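TRHR-expressing cells loaded with fluo-8 calcium dye were read kinetically (ex 480/em 530) during compound addition, then stimulated with an EC20 of TRH (10 nM final). Enhancement of the Gq-mediated intracellular calcium response was scored.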
D1 PAM = human D1 dopamine receptor positive modulation. HEK293 TREx D1 cells, calcium flux, dopamine EC20 potentiation. potentiation, % at 10 µM. actives 0.036% (n = 360,000); in the data active = potentiation above about 30%; also: 0% is about no effect
TRHR ag = TRH receptor (human) agonism; P34981; TRHR cells, calcium flux fluo-8, FDSS agonist mode; activation, % at 2 µM; actives 0.18% (n = 360,000); AID 493084; also: 0% is about no effect
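Fluo-8-loaded TRHR cells; 10 s baseline, compound added, kinetic Ca2+ fluorescence read 1/s, agonist mode.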
D1 antagonist = antagonists of human D1 dopamine receptor; P21728; activity change, negative = inhibition, % at 10 µM; HEK293 TREx D1 cells, calcium flux, dopamine EC80; active compounds read low; AID 504652; actives 3.2% (n = 360,000); in the data active = activity change below about -30%; also: % is scaled to controls: 0 for no effect and ±100 for the full control effect
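Compound effects on dopamine-evoked calcium signalling were measured in tetracycline-induced HEK293 Trex D1 cells. Dopamine at EC80 followed a 180 s compound pre-read, and fluorescence was tracked kinetically for 180 s more.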
D1 agonist = activates the human D1 dopamine receptor; AID 504660; HEK293 T-REx D1 cells, calcium flux, agonist mode; activation, % at 2 µM; actives 1% (n = 360,000); P21728; also: 0% is about no effect
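Agonism was scored from calcium flux recorded over 180 s (1 read/s) after pintool compound addition, following a 10-cycle baseline. Cells were inducible force-coupled HEK293 TREx D1, plated overnight at 30 C and loaded with no-wash calcium dye.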
Numbers without * were called inactive. Sampled rows, rich in hits. Any-hit rate of the full collection: about 4.7%. Rule as the data show it, unless noted: active = activation above about 30%; inactive = the rest.

What do the screens show for `Cc1ccccc1N1C(=O)c2cccc([N+](=O)[O-])c2C1=O`?
TRHR enhancer: 1; D1 PAM: 2; TRHR ag: 0; D1 antagonist: -3; D1 agonist: 0

How did Cc1nc(-c2ccc(F)cc2)sc1CCNC(=O)c1ccccc1C(F)(F)F do in these assays?
TRHR enhancer: -4; D1 PAM: -4; TRHR ag: 0; D1 antagonist: -16; D1 agonist: 5

What do the screens show for `O=C(NC(=S)Nc1ccc(Br)c(Cl)c1)C1CC1`?
TRHR enhancer: 2; D1 PAM: -5; TRHR ag: 0; D1 antagonist: -36*; D1 agonist: 4

How did CCOC(=O)C1=C(C)NC(=S)NC1c1ccc(OCC(=O)N2CCCCC2)cc1 (configuration not stated) do in these assays?
TRHR enhancer: -1; D1 PAM: -6; TRHR ag: -1; D1 antagonist: -21; D1 agonist: 2

How did COc1cc(C(CC(=O)N2CCN(c3ccccc3)CC2)c2c(OC)cc(OC)c3ccc(=O)oc23)cc(OC)c1OC (configuration not stated) do in these assays?
TRHR enhancer: -8; D1 PAM: -8; TRHR ag: 0; D1 antagonist: -42*; D1 agonist: 1

Results for O=C(Nc1n[nH]c(C(F)(F)F)n1)C1CC1 ?
TRHR enhancer: -4; D1 PAM: -4; TRHR ag: -1; D1 antagonist: -34*; D1 agonist: 3

What do the screens show for `COc1cccc(CN(C)C(=O)c2cc(S(=O)(=O)N3CCCCCC3)ccc2OC)c1`?
TRHR enhancer: -2; D1 PAM: 0; TRHR ag: 0; D1 antagonist: 1; D1 agonist: 0

How did COc1ccc(C(CNC(=O)c2ccco2)N2CCOCC2)cc1 (configuration not stated) do in these assays?
TRHR enhancer: -8; D1 PAM: -5; TRHR ag: 0; D1 antagonist: -2; D1 agonist: 5

Results for Cc1cccn2c(=O)c3cc(C(=O)NCCc4ccc(S(N)(=O)=O)cc4)n(C)c3nc12 ?
TRHR enhancer: 5; D1 PAM: 0; TRHR ag: 0; D1 antagonist: 14; D1 agonist: 2

How did COc1cc(CN(CCc2c(C)[nH]c3ccc(C)cc23)C(=S)NC(C)(C)C)cc(OC)c1OC do in these assays?
TRHR enhancer: -5; D1 PAM: -9; TRHR ag: 1; D1 antagonist: -25; D1 agonist: 30*

What do the screens show for `Cc1cccc(C(=O)N2CCC(Cc3ccccc3)CC2)c1[N+](=O)[O-]`?
TRHR enhancer: 9; D1 PAM: -6; TRHR ag: 0; D1 antagonist: -36*; D1 agonist: 1

How did Cc1ccc(OCCCCNC2CCCC(C)C2C)c(C)c1 (configuration not stated) do in these assays?
TRHR enhancer: 6; D1 PAM: 0; TRHR ag: 1; D1 antagonist: 22; D1 agonist: 42*

Results for Nc1cccc(/C=C/c2ccncc2)c1 ?
TRHR enhancer: 3; D1 PAM: 0; TRHR ag: 0; D1 antagonist: -41*; D1 agonist: 1

Results for CC(C)OCCCNC(=O)CN1C(=O)c2cccnc2Sc2ccccc21 ?
TRHR enhancer: -2; D1 PAM: -2; TRHR ag: 1; D1 antagonist: -15; D1 agonist: 2

Results for CCOC(=O)c1nn(-c2ccc(C)cc2)c(=O)cc1OCC(=O)Nc1cccc(OC)c1 ?
TRHR enhancer: -5; D1 PAM: -6; TRHR ag: 0; D1 antagonist: -58*; D1 agonist: 4

Results for O=C(O)CCNS(=O)(=O)c1cccc2nsnc12 ?
TRHR enhancer: 5; D1 PAM: -7; TRHR ag: 0; D1 antagonist: -11; D1 agonist: 2

What do the screens show for `Cc1cc2oc(=O)cc(CN3CCN(S(=O)(=O)c4cccs4)CC3)c2cc1C`?
TRHR enhancer: -5; D1 PAM: -6; TRHR ag: 0; D1 antagonist: -44*; D1 agonist: 2

Results for OCc1cnc(SCc2ccccc2)n1Cc1ccccc1 ?
TRHR enhancer: -7; D1 PAM: -2; TRHR ag: 0; D1 antagonist: 2; D1 agonist: 3

What do the screens show for `Cn1c(=O)cc(OCC(=O)N2CCN(c3ccc(F)cc3)CC2)c2ccccc21`?
TRHR enhancer: 10; D1 PAM: 2; TRHR ag: 0; D1 antagonist: -2; D1 agonist: -1

How did O=[N+]([O-])c1cnccc1Nc1ccccc1 do in these assays?
TRHR enhancer: 2; D1 PAM: 5; TRHR ag: 0; D1 antagonist: 2; D1 agonist: 2

Results for Cc1sc2ncn(CC(=O)NCC(=O)N(C)Cc3ccccc3)c(=O)c2c1C ?
TRHR enhancer: 7; D1 PAM: 0; TRHR ag: -1; D1 antagonist: -5; D1 agonist: 1

What do the screens show for `COc1ccc(OC)c(/C=C(\C#N)c2nc(-c3ccc(F)cc3)cs2)c1`?
TRHR enhancer: 8; D1 PAM: -5; TRHR ag: 7; D1 antagonist: 15; D1 agonist: 42*

How did CCOC(=O)NN1C(=O)c2ccccc2NC1c1ccccn1 (configuration not stated) do in these assays?
TRHR enhancer: -3; D1 PAM: -3; TRHR ag: 0; D1 antagonist: -30*; D1 agonist: 3

Results for CCCCNC(=S)NC(=O)c1ccccc1Br ?
TRHR enhancer: 2; D1 PAM: -4; TRHR ag: -1; D1 antagonist: -33*; D1 agonist: 1

How did CCCCn1c(=N)n(CCOc2ccccc2OC)c2ccccc21 do in these assays?
TRHR enhancer: 4; D1 PAM: -8; TRHR ag: -1; D1 antagonist: -3; D1 agonist: 33*

What do the screens show for `CSc1ccc(/C=N/NC(=O)CN2CCN(Cc3ccc(Cl)cc3)CC2)cc1`?
TRHR enhancer: 5; D1 PAM: -6; TRHR ag: -1; D1 antagonist: -13; D1 agonist: 38*

How did COc1ccccc1CNc1nc(-c2ccco2)nn1S(=O)(=O)c1ccc2ccccc2c1 do in these assays?
TRHR enhancer: 7; D1 PAM: -2; TRHR ag: -2; D1 antagonist: -19; D1 agonist: 9

How did C=CCn1c(=O)/c(=C/c2ccc(O)cc2)s/c1=C(/C#N)c1nnc2n1CCCCC2 do in these assays?
TRHR enhancer: -6; D1 PAM: 1; TRHR ag: 30*; D1 antagonist: -1; D1 agonist: 50*

What do the screens show for `O=C(Nc1ccc(N=Nc2ccccc2)cc1)c1ccccc1Cl`?
TRHR enhancer: 9; D1 PAM: -6; TRHR ag: -1; D1 antagonist: -8; D1 agonist: 2
